Activity calls are given as the source filed them. Rule for the calls: active = hit-call score of the fitted dose curve at least 0.9, where 1 is the maximum; inactive = score below 0.9.

A short description of the assay: ATG_CRE_CIS: Attagene CIS-FACTORIAL HepG2 Assay for human cAMP Responsive Element (CRE) binding protein 3 (AID 2282926). The conditions noted are these: HepG2 CRE cis-reporter, Attagene multiplexed mRNA; actives raise or lower the signal. Put shortly: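 Assay format: transient reporter transfection of HepG2, 24 h treatment, total RNA isolation with DNase I step. Reporter abundance read by fluorescence after PCR and capillary separation; DMSO-normalised gain or loss fitting.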
On to `CCOS(=O)(=O)OCC`, for which the call was inactive.

On to `ClC(Cl)(Cl)c1ccccc1`, for which the result was inactive.

As for `CC(C)(C)N(NC(=O)c1ccc(Cl)cc1)C(=O)c1ccccc1`, the result was inactive.

Take `CCN(CC)c1ccccc1`: the compound was called inactive.

In the case of `CCCCN(CCCC)SN(C)C(=O)Oc1cccc2c1OC(C)(C)C2`, the compound was classed as inactive.

With `CCOP(=S)(OCC)SCSCC`, the call was inactive.

For the compound `CCCCCCCc1ccc(O)cc1`, the compound was classed as inactive.

`O=C(O)C=CC(F)(C(F)(F)F)C(F)(F)F`: the compound was called inactive.

As for `CC(Cc1ccc(OCC(=O)O)cc1)NCC(O)c1csc(C(F)(F)F)n1` (stereo unspecified), the compound was called inactive.

Consider `CCC(C)(C)c1ccc(O)cc1`, for which the outcome was inactive.

`O=S(=O)(F)C(F)(F)C(F)(F)C(F)(F)C(F)(F)C(F)(F)C(F)(F)C(F)(F)C(F)(F)F`: the compound was called inactive.

One may read the AC50 as the midpoint of the concentration-response curve, whichever way the signal moves. On to `N#Cc1c(-c2ccc(Cl)cc2)[nH]c(C(F)(F)F)c1Br`, for which the concentration at half-maximal activity (AC50) is 19 nM (active).

In the case of `O=P(Oc1ccccc1)(Oc1ccccc1)Oc1ccccc1`, the compound was called inactive.

Regarding `O=[N+]([O-])c1ccc(Cl)c(Cl)c1`, the call was inactive.

As for `C/C(=N\NC(=O)Nc1cc(F)cc(F)c1)c1ncccc1C(=O)O`, the compound was called inactive.

As for `Nc1ccc(Cl)cc1`, the compound was called inactive.

`CC(O)C#N` (stereo unspecified): the result was inactive.

Regarding `C=C(C)C(=O)OCC1CO1` (stereo unspecified), the result was inactive.

As to `CCCCN(CC)C(=O)SCCC`, the result was inactive.

Regarding `CCCCN(CCCC)N=O`, the compound was classed as inactive.

In the case of `ClC(Cl)c1ccccc1`, the compound was classed as inactive.

With `c1ccc2c(c1)sc1ccccc12`, the call was inactive.

With `Cc1ccc([N+](=O)[O-])cc1C`, the call was inactive.

As to `CCC1(c2ccccc2)C(=O)N=C(O)NC1=O` (stereo unspecified), the call was inactive.

For the compound `OCC(F)(F)OC(F)(F)C(F)(F)OC(F)(F)CO`, the compound was classed as inactive.

For `CCOP(=S)(Oc1ccc([N+](=O)[O-])cc1)c1ccccc1` (stereo unspecified), the compound was classed as inactive.

For the origin of these results see PubChem BioAssay (EPA / NIEHS).
